The record followed here is PubChem BioAssay (NCI).

Among the test systems are NCI-H23 lung; NCI-H226 lung; NCI-H322M lung; HOP-62 NSCLC; NCI-H460 lung; NCI-H522 lung; 786-0 renal; COLO 205 colon; A549/ATCC NSCLC.
Common to all, as to assay: NCI-60 one-dose screen, 48 h (100 = growth as untreated, 0 = no growth, -100 = all killed)
Common to all, as to conditions: 10 µM unless noted

This is part of a sample that, as a whole, favours compounds with a hit. Of some 83,000 tested, about 20% had one in any assay.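 Growth was measured after 48 h exposure to one concentration of compound in 96-well plates. Values under 10 count as active.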 Values without a mark were called inactive. Active and inactive are the calls of the source.

For the compound `COc1cc(/C=C/c2ccnc3ccccc23)cc(OC)c1OC`, the growth was 26.5% in the assay on NCI-H23 lung; 38.3% in the assay with NCI-H226 lung; 65.7% in the assay with NCI-H322M lung; 28.1% with HOP-62 NSCLC; 22.4% with NCI-H460 lung; 26.8% with NCI-H522 lung. The figures for the growth in the assay on 786-0 renal and with COLO 205 colon were 39.6% and 22.5%, respectively.
As to `S=C1SCN(Cc2cccs2)CN1Cc1cccs1`, the growth in the assay with NCI-H23 lung was 107%; in the assay on NCI-H226 lung it was 104%; in the assay on NCI-H322M lung, 99.4%; in the assay with HOP-62 NSCLC, 122%; in the assay with NCI-H460 lung, 101%; in the assay on NCI-H522 lung it was 46.7%. The growth with 786-0 renal was 102%; in the assay with COLO 205 colon it was 108%.
Regarding `COc1ccc(/C=C2/C(=O)ON=C2C)cc1`, the growth is 112% in the assay on NCI-H23 lung; 101% with NCI-H226 lung; 118% in the assay on NCI-H322M lung; 101% in the assay with HOP-62 NSCLC; 107% in the assay with NCI-H460 lung; 94.2% in the assay with NCI-H522 lung. For the same compound, the figures for the growth in the assay with A549/ATCC NSCLC, with 786-0 renal and with COLO 205 colon were 103%, 105% and 104%, respectively.
Consider `CCCCCCCCCCCC[n+]1ccc2ccccc2c1`, for which the growth in the assay with NCI-H23 lung is -33.4% (active); in the assay on NCI-H226 lung it was 4.19% (active); with NCI-H322M lung, 17%; in the assay with HOP-62 NSCLC, -33.2% (active); in the assay on NCI-H460 lung it was -13.5% (active); in the assay on NCI-H522 lung, -39.2% (active). In addition, the growth in the assay with A549/ATCC NSCLC was 6.68% (active); in the assay on 786-0 renal, -62.8% (active); in the assay with COLO 205 colon, -80.2% (active).
Consider `C/C=C/c1cc2c(c(=O)o1)C(=O)[C@@H](O)[C@H](C)O2`, for which the growth with NCI-H23 lung is 77.9%; with NCI-H226 lung, 79.6%; with NCI-H322M lung, 94.6%; in the assay on HOP-62 NSCLC, 101%; in the assay with NCI-H460 lung it was 81.6%; in the assay with NCI-H522 lung it was -69% (active). For the same compound, the figures for the growth in the assay on A549/ATCC NSCLC, in the assay on 786-0 renal and with COLO 205 colon were 97.2%, 78.4% and 35.6%, respectively.
For `CC12CCC(O)CC1=CCC1C2CCC2(C)C3=NN=CC3CC12` (centres undefined), the growth is 101% in the assay with NCI-H23 lung; 105% in the assay on NCI-H226 lung; 118% in the assay on NCI-H322M lung; 101% with HOP-62 NSCLC; 125% with NCI-H460 lung; 105% in the assay on NCI-H522 lung. Besides, the growth in the assay with 786-0 renal and in the assay on COLO 205 colon was 112% each time.
For `Cc1cc(=O)oc2cc(O)cc(O)c12`, the growth with NCI-H23 lung is 107%; in the assay with NCI-H226 lung, 97.7%; in the assay with NCI-H322M lung it was 103%; in the assay on HOP-62 NSCLC it was 87.2%; in the assay on NCI-H460 lung, 99%; in the assay with NCI-H522 lung it was 88.7%. In addition, the values for the growth in the assay with 786-0 renal and in the assay with COLO 205 colon were 98% and 110%, respectively.
As for `Nc1cccc2cccc([N+](=O)[O-])c12`, the growth with NCI-H23 lung is 101%; in the assay on NCI-H226 lung it was 94.8%; with NCI-H322M lung, 114%; in the assay on HOP-62 NSCLC, 97.8%; in the assay on NCI-H460 lung it was 112%; with NCI-H522 lung, 104%. The growth with A549/ATCC NSCLC is 106%; with 786-0 renal it was 100%; with COLO 205 colon it was 94.1%.
Regarding `CCOc1ccc2c(c1)/C(=C\C=C\C1CC(C)C3CC(OCC)CCC3N1CC)CC(C)N2CC` (centres undefined), the growth was 14.5% in the assay with NCI-H23 lung; 18.1% in the assay with NCI-H226 lung; 4.18% (active) with NCI-H322M lung; 11.6% in the assay with HOP-62 NSCLC; 8.11% (active) in the assay on NCI-H460 lung; -19.3% (active) in the assay on NCI-H522 lung. The growth in the assay on A549/ATCC NSCLC was 4.18% (active); in the assay with 786-0 renal, 10.3%; in the assay with COLO 205 colon it was -46.7% (active).
On to `CCOC(=O)c1[nH]c(C#N)c(C(=O)OCC)c1C`, for which the growth was 101% with NCI-H23 lung; 95.9% in the assay on NCI-H226 lung; 93.6% in the assay with NCI-H322M lung; 101% in the assay on HOP-62 NSCLC; 114% in the assay with NCI-H460 lung; 97.9% in the assay on NCI-H522 lung. For the same compound, the growth is 98% in the assay on A549/ATCC NSCLC, 86.9% in the assay with 786-0 renal and 131% in the assay with COLO 205 colon.
As for `CC1(O)CCCCCC1`, the growth with NCI-H23 lung is 98.4%; in the assay on NCI-H226 lung, 99.1%; in the assay with NCI-H322M lung it was 93.1%; with HOP-62 NSCLC, 87.7%; in the assay with NCI-H460 lung it was 107%; in the assay on NCI-H522 lung, 112%. The growth in the assay on A549/ATCC NSCLC is 103%; in the assay with 786-0 renal it was 95.7%; in the assay on COLO 205 colon, 107%.
On to `Oc1c(Cl)cc(Cl)cc1C(c1cc(Cl)cc(Cl)c1O)C(Cl)(Cl)Cl`, for which the growth was -19.9% (active) in the assay on NCI-H23 lung; 5.37% (active) with NCI-H226 lung; -21.8% (active) in the assay with NCI-H322M lung; -6.29% (active) with HOP-62 NSCLC; -20.7% (active) in the assay with NCI-H460 lung; -12.8% (active) in the assay with NCI-H522 lung. Further, the growth in the assay with A549/ATCC NSCLC was 1.48% (active); with 786-0 renal, 9.47% (active); in the assay on COLO 205 colon, -90.9% (active).
On to `O=C1C=CC(O)=CC1=P(c1ccccc1)(c1ccccc1)c1ccccc1`, for which the growth in the assay on NCI-H23 lung is 94.6%; with NCI-H226 lung, 88.8%; with NCI-H322M lung it was 83.3%; in the assay on HOP-62 NSCLC, 99.7%; with NCI-H460 lung it was 73.6%; in the assay on NCI-H522 lung, 81.8%. For the same compound, the growth was 87.9% in the assay with 786-0 renal and 105% in the assay with COLO 205 colon.
As to `COc1cc(NCc2ccc3nc(N)nc(N)c3c2C)cc(OC)c1OC` (tested in a mixture with another compound), the growth with NCI-H23 lung is 16.1%; in the assay on NCI-H226 lung, 47.5%; in the assay with NCI-H322M lung it was 51.9%; with HOP-62 NSCLC it was 29.8%; in the assay with NCI-H460 lung it was 14.1%; in the assay with NCI-H522 lung, 22.3%. The growth was 15.5% in the assay on 786-0 renal and 40.2% in the assay with COLO 205 colon.
Turning to `CC(O)C(O)C(O)C(O)C(O)C(=O)NNc1ccccc1` (centres undefined), the growth was 96.1% with NCI-H23 lung; 94.3% in the assay on NCI-H226 lung; 76.1% with NCI-H322M lung; 72.4% in the assay on HOP-62 NSCLC; 100% with NCI-H460 lung; 66.8% in the assay with NCI-H522 lung. In addition, the growth with A549/ATCC NSCLC was 90.9%; with 786-0 renal, 103%; in the assay on COLO 205 colon, 94.2%.
